# Records with an inconclusive call do not appear. Values without a mark were called inactive. Active and inactive are the calls of the source. Calls follow the shape of the dose curve; as a rule, active = well fitted cell-killing curve with a large enough effect; inconclusive = small, poorly fitted or top-dose-only effect; inactive = flat fitted curve, though single readings scatter. Peptide text beside a SMILES is read from it.
# Assay: Cell Viability - LYMP2-026 (AID 989); also: nearly all actives have a fitted effect of over 50% in size
# Settings: LYMP2-026 lymphoblastoid cell viability, qHTS; series mostly up to 92.2 µM; activity change, negative = cytotoxic: at the top concentration
# Source text: NIH Chemical Genomics Center [NCGC]
# NIH Molecular Libraries Screening Centers Network [MLSCN]
# National Institutes of Environmental Health Sciences [NIEHS]
# National Toxicology Program [NTP]
# We have developed a 1536-well cell-based assay for quantitative high throughput screening (qHTS) against a number of cell lines to determine in vitro cytotoxicity of small molecules. This particular assay uses a human lymphoblastoid cell line (LYMP2-026) purchased from Coriell Institute for Medical Research.
# NCGC Assay Protocol Summary:
# The CellTiter-Glo luminescent cell viability assay (Promega) is a homogeneous method to measure the number of viable cells in culture. The end point readout of this assay is based on quantitation of intracellular ATP, an indicator of metabolic activity, using the luciferase reaction. Luciferase catalyzes the oxidation of beetle Luciferin to oxyluciferin and light in the presence of ATP. The luminescent signal is proportional to amount of ATP present.
# Using the CellTiter-Glo luminescent cell viability assay, the amount of cellular ATP was measured in the lymphoblastoid cell line with complete culture medium following compound treatment for 24 hours. The assay was performed in opaque white Kalypsys 1536-well plates. In the screen, tetraoctylammonium bromide was used as positive control. Library compounds were measured for their ability to cause acute toxicity in the cell line, as reflected by a decrease in intracellular ATP levels, in a concentration-dependent manner. […] AC50 values were determined from concentration-response data modeled with the standard Hill equation.
# qHTS protocol for CellTiter Glo lymphoblastoid cellular assay
# [Step] [Parameter] [Value] [Description]
# 1. Reagent; 5 uL; 2500 lymphoblastoid cells/well
# 2. Time; 5 hr; 37 C incubation
# 4. Controls; 23 nL; Tetraoctylammonium bromide 6.4pM to 92 uM
# 5. Time; 24 hr; 37 C incubation
# 6. Reagent; 5 uL; CellTiter Glo reagent
# 7. Time; 30 min; Room Temperature
# 8. Detection; Luminescence; Viewlux plate reader
# Keywords: cell viability, cytotoxicity, lymphoblastoid cell line, luminescence, NTPHTS, NTPHTS_NCGC, NIEHS, DSSTox, MLSMR, MLSCN, NIH Roadmap, qHTS, NCGC
# % is scaled to controls: 0 for no effect and ±100 for the full control effect; potency is read from the fitted curve at half-maximal effect.
SMILES,"activity change, negative = cytotoxic [%]",Potency
CC(=O)Nc1ccc(O)cc1,-4.91,
NS(=O)(=O)c1cc(C(=O)O)c(NCc2ccco2)cc1Cl,0.65,
CCCCC(CC)COC(=O)C(C#N)=C(c1ccccc1)c1ccccc1 (configuration not stated),-19.1,
Nc1ccc(S(N)(=O)=O)cc1,4.55,
CCCc1cc(=O)[nH]c(=S)[nH]1,-3.64,
CN(C)c1ccc2nc3ccc(=[N+](C)C)cc-3sc2c1,,7.94 µM (active)
Cc1ccc(C)c(OCCCC(C)(C)C(=O)O)c1,-8.8,
COC(=O)[C@H](Cc1ccccc1)NC(=O)[C@@H](N)CC(=O)O (H-Asp-Phe-OMe),4.3,
CS(=O)(=O)OCCCCOS(C)(=O)=O,,inactive
CCc1nc(N)nc(N)c1-c1ccc(Cl)cc1,-17,
c1ccc2[nH]c(-c3cscn3)nc2c1,-8.48,
COc1c2occc2cc2ccc(=O)oc12,-6.46,

# Reference: PubChem BioAssay (NCATS)
